# Test results as given in publication PMC8384837, “Expanding the binding specificity for RNA recognition by a PUF domain”.
# What was measured:
# Experiment in all cases: yeast three-hybrid, YBZ-1, SC-Leu-His + 0.5 mM 3-AT, 4 days
# Details in all cases: tags: N-Gal4 AD-HA kept; label: inside an RPR1-promoter hybrid RNA with tandem MS2 sites; ssRNA
# PUM1 PUF domain R5-KRR = PUM1 PUF domain R5-KRR (Homo sapiens, UniProt Q14671 828-1176, C1007K;Q1011R)
# Method in brief: (§1)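 Repeat regions from input (SC-Leu) and selection (SC-Leu-His + 0.5 mM 3-AT) plates were PCR-amplified and Illumina-sequenced after four days of growth. The cells were strain YBZ-1 with a LexA–MS2 coat fusion and a HIS3 reporter, co-expressing Pumilio-1 PUF domain libraries and matching RNA elements from a centromeric plasmid. The interaction score is the log change in variant frequency from input to selection, taken in log2 with a pseudocount of 1 for absent variants.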
# PUM1 PUF domain R5-RMS = PUM1 PUF domain R5-RMS (Homo sapiens, UniProt Q14671 828-1176, C1007R;R1008M;Q1011S)
# Method in brief: as §1
# PUM1 PUF domain R7-RPM = PUM1 PUF domain R7-RPM (Homo sapiens, UniProt Q14671 828-1176, S1079R;N1080P;E1083M)
# Method in brief: as §1
# PUM1 PUF domain R3-IWL = PUM1 PUF domain R3-IWL (Homo sapiens, UniProt Q14671 828-1176, C935I;R936W;Q939L)
# Method in brief: as §1
# PUM1 PUF domain R8-RYG = PUM1 PUF domain R8-RYG (Homo sapiens, UniProt Q14671 828-1176, N1122R;Q1126G)
# Method in brief: as §1
# PUM1 PUF domain R4-GHP = PUM1 PUF domain R4-GHP (Homo sapiens, UniProt Q14671 828-1176, N971G;Q975P)
# Method in brief: as §1
# PUM1 PUF domain R3-SSE = PUM1 PUF domain R3-SSE (Homo sapiens, UniProt Q14671 828-1176, C935S;R936S;Q939E)
# Method in brief: as §1
# PUM1 PUF domain R4-NRA = PUM1 PUF domain R4-NRA (Homo sapiens, UniProt Q14671 828-1176, H972R;Q975A)
# Method in brief: as §1
# PUM1 PUF domain R5-HFF = PUM1 PUF domain R5-HFF (Homo sapiens, UniProt Q14671 828-1176, C1007H;R1008F;Q1011F)
# Method in brief: as §1
# PUM1 PUF domain R5-QGC = PUM1 PUF domain R5-QGC (Homo sapiens, UniProt Q14671 828-1176, C1007Q;R1008G;Q1011C)
# Method in brief: as §1
sequence,measurement,setting,value
GGCUAGAACUAGUGGAUCCCCCGGCGCCCGGCGGCUCGAGCCCGGGUAAGUGUCAAUAGUCUGCAUGCCGCCGGGCGCCAUGCCUGCAGGUCGACUCUAGAAAACAUG,binding signal,PUM1 PUF domain R5-KRR,3.6 log2 enrichment (interaction score)
same,binding signal,PUM1 PUF domain R5-RMS,3.6 log2 enrichment (interaction score)
GGCUAGAACUAGUGGAUCCCCCGGCGCCCGGCGGCUCGAGCCCGGGUAAGUUUAAAUAGUCUGCAUGCCGCCGGGCGCCAUGCCUGCAGGUCGACUCUAGAAAACAUG,binding signal,PUM1 PUF domain R7-RPM,3.18 log2 enrichment (interaction score)
GGCUAGAACUAGUGGAUCCCCCGGCGCCCGGCGGCUCGAGCCCGGGUAAGUCUAAAUAGUCUGCAUGCCGCCGGGCGCCAUGCCUGCAGGUCGACUCUAGAAAACAUG,binding signal,PUM1 PUF domain R7-RPM,0.93 log2 enrichment (interaction score)
GGCUAGAACUAGUGGAUCCCCCGGCGCCCGGCGGCUCGAGCCCGGGUAAGUGUAAAUAGUCUGCAUGCCGCCGGGCGCCAUGCCUGCAGGUCGACUCUAGAAAACAUG,binding signal,PUM1 PUF domain R3-IWL,4.86 log2 enrichment (interaction score)
same,binding signal,PUM1 PUF domain R8-RYG,5.75 log2 enrichment (interaction score)
same,binding signal,PUM1 PUF domain R4-GHP,5.41 log2 enrichment (interaction score)
same,binding signal,PUM1 PUF domain R3-SSE,0.23 log2 enrichment (interaction score)
GGCUAGAACUAGUGGAUCCCCCGGCGCCCGGCGGCUCGAGCCCGGGUAAGUGUAAGUAGUCUGCAUGCCGCCGGGCGCCAUGCCUGCAGGUCGACUCUAGAAAACAUG,binding signal,PUM1 PUF domain R3-IWL,2.77 log2 enrichment (interaction score)
same,binding signal,PUM1 PUF domain R3-SSE,6.26 log2 enrichment (interaction score)
GGCUAGAACUAGUGGAUCCCCCGGCGCCCGGCGGCUCGAGCCCGGGUAAGUGUAUAUAGUCUGCAUGCCGCCGGGCGCCAUGCCUGCAGGUCGACUCUAGAAAACAUG,binding signal,PUM1 PUF domain R4-NRA,2.48 log2 enrichment (interaction score)
GGCUAGAACUAGUGGAUCCCCCGGCGCCCGGCGGCUCGAGCCCGGGUAAGUGUUAAUAGUCUGCAUGCCGCCGGGCGCCAUGCCUGCAGGUCGACUCUAGAAAACAUG,binding signal,PUM1 PUF domain R5-RMS,2.79 log2 enrichment (interaction score)
same,binding signal,PUM1 PUF domain R5-HFF,3.86 log2 enrichment (interaction score)
same,binding signal,PUM1 PUF domain R5-QGC,2.19 log2 enrichment (interaction score)
GGCUAGAACUAGUGGAUCCCCCGGCGCCCGGCGGCUCGAGCCCGGGUAAGCGUAAAUAGUCUGCAUGCCGCCGGGCGCCAUGCCUGCAGGUCGACUCUAGAAAACAUG,binding signal,PUM1 PUF domain R8-RYG,5.66 log2 enrichment (interaction score)
GGCUAGAACUAGUGGAUCCCCCGGCGCCCGGCGGCUCGAGCCCGGGUAAGUGUACAUAGUCUGCAUGCCGCCGGGCGCCAUGCCUGCAGGUCGACUCUAGAAAACAUG,binding signal,PUM1 PUF domain R4-GHP,5.4 log2 enrichment (interaction score)
